Counter-ions that a name gives are not always drawn. Values without a mark were called inactive.
Assays:
Settings in all cases: 20 µM
[1] = tested on: Salmonella enterica typhimurium; assay: growth AUC normalised to DMSO control (fraction of control); higher = less growth inhibition, active = hit call of the paper
Summary of the method: (§1)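 Hemin and NAD were added to the medium for Haemophilus parainfluenzae. All pathogens, after two anaerobic passages, were inoculated at a starting OD578 of 0.01 into pre-reduced mGAM plates with 20 μM compound and 1% DMSO under breathable seals, and OD578 was read hourly for 24 h in three biological replicates. AUC of each growth curve was obtained with the trapezoidal rule up to the exponential-to-stationary transition and normalised to DMSO controls from the same plate.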

[2] = tested on: Shigella flexneri; assay: as above
Summary of the method: as §1

[3] = tested on: Vibrio cholerae; assay: as above
Summary of the method: as §1

[4] = tested on: Yersinia pseudotuberculosis; assay: as above
Summary of the method: as §1

[5] = tested on: P. vulgatus RND KO; assay: growth AUC normalised to DMSO control (median) (fraction of control); higher = less growth inhibition, active = hit call of the paper
Summary of the method: (§2)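 After two overnight anaerobic passages, strains were inoculated at OD578 0.01 into mGAM in 96-well plates containing approved-drug library compounds at 20 μM and 1% DMSO. Growth was followed by reading OD578 hourly for 24 h within an anaerobic incubator. Area under the curve, taken by the trapezoidal rule up to the start of stationary phase, was normalised to same-plate vehicle wells, and the median of three biological replicates is listed.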

[6] = tested on: P. vulgatus WT; assay: as above
Summary of the method: as §2

[7] = tested on: S. enterica typhimurium WT; assay: as above
Summary of the method: as §2

[8] = tested on: S. enterica typhimurium tolC KO; assay: as above
Summary of the method: as §2
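For growth AUC normalised to DMSO control (median) in this document: active when median AUC fell below 0.1.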

SMILES	growth AUC normalised to DMSO control [1]	growth AUC normalised to DMSO control [2]	growth AUC normalised to DMSO control [3]	growth AUC normalised to DMSO control [4]	growth AUC normalised to DMSO control [5]	growth AUC normalised to DMSO control [6]	growth AUC normalised to DMSO control [7]	growth AUC normalised to DMSO control [8]
Nc1ccc(C(=O)O)c(O)c1 [Aminosalicylic acid]	1.03	1.01	0.988	0.962	1.02	1	1.01	1.01
CC(Cc1cccc(C(F)(F)F)c1)NCCOC(=O)c1ccccc1 (stereo not drawn) [Benfluorex]	0.94	0.968	0.869 (active)	1.01	0.956	0.975	0.986	0.98
CN(C)CCN(Cc1ccc(Cl)cc1)c1ccccn1 [Chloropyramine hydrochloride]	0.97	1.03	0.977	1.02	1.07	1.05	0.988	0.953
COC1=C(OC)C(=O)C(CCCCCCCCCCO)=C(C)C1=O [Idebenone]	1.02	1.01	0.989	1.02	0.913	0.95	1.01	0.972
O=C(Nc1ccc([N+](=O)[O-])cc1Cl)c1cc(Cl)ccc1O [Niclosamide]	0.995	0.983	0.0756 (active)	0.843 (active)	0.0144 (active)	0.0167 (active)	0.992	0.00688 (active)
CCN(CC)C(=O)Nc1ccc(OCC(O)CNC(C)(C)C)c(C(C)=O)c1 (stereo not drawn) [Celiprolol hydrochloride]	0.995	0.992	0.99	1.01	0.997	1.01	0.994	0.994
